TEAD-YAP block = TEAD-YAP interaction inhibition; AID 1259422; HEK-TIYL cells, TEAD-Gal4/YAP UAS-luciferase luminescence; inhibition, % at 9.12 µM; 640,000 tested, 1.4% active; in the data active = inhibition above about 32%;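 also: 0% = median of test compound wells and 100% = reference inhibitor wells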
MITF primary = human MITF inhibition, primary screen. AlphaScreen MITF homodimerization, bead proximity signal. inhibition, % at 2.6 µM. 650,000 tested, 0.91% active. AID 1259374; in the data active = inhibition above about 50%;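 also: 0% = vehicle wells with protein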
FBW7 activator = activators of human E3 ligase FBW7; Q969H0; AlphaScreen FBW7–phospho-cyclin E peptide binding, activator screen; normalized activity (activation), % at 26.1 µM; 650,000 tested, 0.13% active; AID 1259310; in the data active = normalized activity above about 1.9%;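 also: purified mutant Fbw7 with reduced substrate affinity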
Target sequence (Q969H0 whole entry, looked up): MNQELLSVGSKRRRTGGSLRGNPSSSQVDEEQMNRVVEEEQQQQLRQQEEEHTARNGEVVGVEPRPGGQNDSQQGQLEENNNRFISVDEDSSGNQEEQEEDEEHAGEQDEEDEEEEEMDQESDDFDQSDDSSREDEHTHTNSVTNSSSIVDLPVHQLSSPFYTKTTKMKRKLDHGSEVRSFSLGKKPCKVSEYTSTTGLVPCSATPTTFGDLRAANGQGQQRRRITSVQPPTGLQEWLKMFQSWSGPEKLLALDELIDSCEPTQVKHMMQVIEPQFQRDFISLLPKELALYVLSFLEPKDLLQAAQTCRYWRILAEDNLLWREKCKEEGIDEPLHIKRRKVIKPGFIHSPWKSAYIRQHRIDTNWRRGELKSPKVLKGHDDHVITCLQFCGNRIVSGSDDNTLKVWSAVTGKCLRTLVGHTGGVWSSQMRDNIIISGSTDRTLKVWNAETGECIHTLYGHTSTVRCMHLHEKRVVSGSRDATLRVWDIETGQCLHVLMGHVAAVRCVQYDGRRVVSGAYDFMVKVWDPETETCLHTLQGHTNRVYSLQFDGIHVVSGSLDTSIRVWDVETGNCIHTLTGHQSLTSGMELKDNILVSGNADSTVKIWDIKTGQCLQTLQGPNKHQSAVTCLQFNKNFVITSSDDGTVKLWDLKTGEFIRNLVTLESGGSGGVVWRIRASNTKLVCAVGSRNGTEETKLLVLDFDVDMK
GPR151 activ = human GPR151 activation; 650,000 tested, 1% active; AID 1508602; PathHunter beta-arrestin GPR151 cells, luminescence; activation, % at 11.2 µM; Q8TDV0; in the data active = activation above about 4.9%;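 also: 0% = median of compound wells and 100% = cells with positive control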
GPR151 conf act = confirmation of human GPR151 activators | GPR151 PathHunter beta-arrestin cells, luminescence, 90 min; % of EA-reagent control over plate median | activation, % at 11.2 µM | AID 1508609 | shares compounds with GPR151 activ | 6,700 tested, under 10 active;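 active = mean percent activation across replicates above the confirmation screen cutoff of 4.91%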
GPR119 ag = activates human GPR119 in a GPR151 counter-screen | shares compounds with GPR151 activ | GPR119 PathHunter beta-arrestin cells, luminescence, 90 min; 0 = compound-well median, 100 = enzyme-acceptor control | activation, % at 11.2 µM | 6,700 tested, 0.3% active | AID 1508611;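 active = mean percent activation in the counterscreen above 29.09%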;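 also: counterscreen on off-target GPR119 to flag nonselective hits from the GPR151 activator screen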
An asterisk follows results filed as active; . = not tested or not shown; ! = a repeat was not active. Hits are enriched below; roughly 3.4% of the tested compounds scored in any of these assays.

SMILES	TEAD-YAP block	MITF primary	FBW7 activator	GPR151 activ	GPR151 conf act	GPR119 ag
CCNC(=O)C(Cc1ccc([N+](=O)[O-])cc1)NC(=O)OCc1ccccc1 (stereo not given)	-10.8	-1.9	0.0	5.6*	0.3	6.5
COC(=O)C(Cc1ccccc1)NC(=O)C(Cc1ccccc1)NC(=O)OCc1ccccc1 (stereo not given)	1.2	-6.0	-0.1	0.8	.	.
Cc1cc(OCCCNCCN)ccc1C(C)C	-2.1	-2.4	-0.1	-1.8	.	.
Cc1cc(=O)oc2c1ccc1oc(C(=O)c3ccc(Cl)cc3)c(C)c12	-5.1	-3.4	-0.1	5.7*	0.3	0.8
CCN(CC)S(=O)(=O)c1cccc(S(=O)(=O)c2ccc(C)c(S(=O)(=O)N(CC)CC)c2)c1	8.7	19.2	1.2	0.0	.	.
CCCC(CCC)C(=O)Nc1ccncc1	-3.2	11.0	1.1	8.7*	1.0	5.2
CCN(CCN(C)C)C(=O)Cn1c(=S)[nH]c2ccccc2c1=O	4.4	0.7	-0.1	1.2	.	.
COc1ccc(NC(=O)c2ccc(NC(=O)c3ccc(NC(=O)c4cccc(C)c4)cc3)cc2)cc1	1.6	-1.6	-0.1	1.7	.	.
CC(C)Cc1ccc2c(N)c(C(=O)c3ccc(Br)cc3)sc2n1	2.2	-5.1	0.0	0.2	.	.
COc1ccccc1CNC(=O)COc1ccc(Br)cc1Cl	1.5	11.4	0.0	12.1*	-0.8	-9.5
CCOC(=O)C1=C(N)OC2=C(C(=O)CC(C)(C)C2)C1c1c(F)cccc1Cl (stereo not given)	-0.5	2.2	0.0	0.9	.	.
Cn1c2sc3c(c2c(=O)n2nnnc12)CC(C)(C)OC3	-2.1	1.3	-0.2	0.3	.	.
CCOCCOC(=O)C1=C(C)NC2=C(C(=O)CCC2)C1c1ccc(F)c(F)c1 (stereo not given)	7.0	6.3	-0.1	11.7*!	0.8	17.1
CCCCN(CCCNC(=O)C1CC(=O)N(CCc2ccccc2)C1)c1ccccc1 (stereo not given)	1.4	0.8	-0.2	-0.5	.	.
CN(C)S(=O)(=O)c1ccc(C(=O)Nc2ccc(Cc3ccncc3)cc2)cc1	21.9	-5.5	-0.1	0.8	.	.
O=C(CN1CCN(c2ccccc2)CC1)Nc1c2c(nc3c1CCC3)CCCC2	-6.2	1.9	0.2	-0.1	.	.
CCN1CCCC1CNC(=O)NC1CC(=O)N(c2ccc(C)c(C)c2)C1 (stereo not given)	-12.7	3.9	-0.9	7.0*	0.3	3.0
CC1=CC(C)(C)N2C(=O)C3(C(C#N)=C(N)OC4=C3C(=O)CC(C)(C)C4)c3c(C)c(C)cc1c32 (stereo not given)	-4.0	3.5	0.2	9.5*	0.7	3.2
O=C(O)c1nsnc1C(=O)O	0.9	0.9	-0.1	-0.6	.	.
CCOC(=O)c1nc(Nc2ccc(OCC)cc2)c2ccccc2n1	2.4	16.8	-0.1	0.8	.	.
COc1ccc(S(=O)(=O)NCC(c2ccco2)N(C)C)cc1F (stereo not given)	-4.7	10.6	0.0	6.5*	-0.9	-7.9
CCCCC1(CCCC)NC(=S)N(c2ccc(C)cc2)N1	-5.5	14.6	0.0	11.4*	-1.1	-3.6
COc1cc(C2C(=O)N(C3CCC(C)CC3)CC(=O)N2C2CCCCCCC2)ccc1OC(C)C (stereo not given)	-5.5	9.9	0.1	-0.9	.	.
O=C(N/N=C/c1cccnc1)C12CC3CC(CC(C3)C1)C2	-9.7	-5.3	-0.1	1.2	.	.
Cc1ccc2oc(=O)c3cnn(CC(=O)NCc4ccc(Cl)cc4)c3c2c1	-6.0	-11.0	1.1	-1.0	.	.
SMILES	TEAD-YAP block	MITF primary	FBW7 activator	GPR151 activ	GPR151 conf act	GPR119 ag
NC(=O)c1ccccc1NC(=O)CSc1nc2ccccc2c(=O)[nH]1	0.2	-13.7	-0.4	5.3*	-0.5	0.5
O=C(/C=C/c1ccccc1Cl)NC(=S)NNC(=O)c1cccs1	-50.6	11.2	-0.1	4.6	.	.
CCOC(=O)C1CCN(C/C=C/c2ccccc2OC)CC1	2.7	32.6	-0.1	-0.2	.	.
NC(=O)C1CCN(C(=O)CNC(=O)Cn2cnc3ccccc3c2=O)CC1	-5.4	7.1	0.0	-1.3	.	.
COC(=O)c1ccc(NC(=O)C2CC2)cc1	-1.4	4.7	0.0	6.3*	-0.5	-5.6
CCN(CC)CC(=O)NC(C)c1ccccc1 (stereo not given)	3.3	-12.3	0.0	0.9	.	.
Cc1cc(C)nc(N2CCC(C(=O)Nc3ccc(Cl)cc3Cl)CC2)n1	-9.0	5.6	0.0	9.5*	0.5	7.4
CSc1ccccc1Nc1ncnc2c1cnn2-c1ccccc1	-26.9	-2.8	0.0	2.5	.	.
CCOC(=O)c1[nH]c(C)c(C(=O)c2ccccc2Cl)c1C	22.1	9.0	0.1	0.9	.	.
COCCNC(=O)[C@@H]1C[C@H](NCc2ccccc2Cl)CN1C1Cc2ccccc2C1	-3.3	-0.9	-0.1	6.4*	0.6	0.1
CC1CCCCN1CCNC(=O)C1(S(=O)(=O)c2ccc(Cl)cc2)CC1 (stereo not given)	-4.1	2.6	-0.1	6.7*	0.3	16.1
O=C1C(=O)N(CC2CCCO2)C(c2ccc(Br)cc2)/C1=C(/O)c1ccccc1 (stereo not given)	0.7	0.7	0.1	-0.3	.	.
CCOC(=O)CNC(=O)c1ccc([N+](=O)[O-])cc1SCC	-2.2	-3.0	-0.1	-1.9	.	.
CNC1CCCc2c1n(C)c1ccc(Cl)cc21 (stereo not given)	-3.1	-4.9	-0.3	0.3	.	.
O=[N+]([O-])c1cccc(S(=O)(=O)NC23CC4CC(CC(C4)C2)C3)c1	1.0	3.9	0.0	5.3*	0.9	13.8
O=C(Nc1ncc(C(O)(C(F)(F)F)C(F)(F)F)s1)c1ccccc1Cl	-44.1	0.3	0.0	6.6*	2.4	2.8
CC(=O)c1oc2ccccc2c1NC(=O)CN1CCCCC1	-4.7	6.1	-0.1	5.6*	0.9	-8.6
Cc1cccn2cc(-c3ccc(NC(=O)CC(C)C)cc3)nc12	-42.6	9.7	0.1	-4.2	.	.
COc1c(C)cnc(Cn2nc3c4ccccc4nc(C4CC4)n3c2=O)c1C	-2.9	-9.5	0.0	-0.1	.	.
O=C(Nc1cc(Cl)c(O)c(Cl)c1)c1ccc([N+](=O)[O-])cc1	-9.5	-5.9	-0.2	-0.6	.	.
O=C(O)CCC(=O)N1N=C(c2c(-c3ccccc3)c3cc(Br)ccc3[nH]c2=O)CC1c1ccco1 (stereo not given)	8.2	-7.3	-0.3	5.4*	0.4	2.6
CC(=O)Nc1cc(C(=O)c2ccccc2)ccc1N1CCOCC1	4.4	-0.7	-0.2	6.1*	0.7	-3.9
CC1(C)CC(NC(=S)Nc2ccc(OC(F)F)cc2)CC(C)(C)N1	4.6	-3.3	-0.1	-1.5	.	.
CCC(=O)N1CCN(c2ccc(NC(=O)c3ccco3)cc2)CC1	-16.7	11.9	0.1	5.4*	1.8	14.7
Cc1ccc(NCCNS(=O)(=O)c2cc(C)c(C)cc2C)nn1	1.6	9.3	0.8	8.4*	-0.2	2.8
Cc1cc2ncn(S(=O)(=O)c3ccc(S(=O)(=O)N4CCCCC4)cc3)c2cc1C	-6.1	15.6	0.8	7.7*	-0.3	-11.4
